Assay results reported in ChEMBL document CHEMBL3433997, “St. Jude Leishmania screening dataset” (2016).
Values joined by “and” are separate entries in the source; they are usually repeats but may differ in a detail not shown here. Equal entries are not always repeated.

Legend:
Type in all cases: functional
[1] = target: Solute carrier family 2, facilitated glucose transporter member 1 (Homo sapiens) (UniProt P11166); test: ST_JUDE_LEISH: Cytotoxicity at 2uM final concentration against transgenic Leishmania Mexicana promastigotes LmGLUT1 that are glucose transport deficient and complemented with the human glucose transporter GLUT1. Activity is measured by DNA content using SYBR green in vitro
[2] = target: Hexose transporter 1 (Plasmodium falciparum) (UniProt O97467); test: ST_JUDE_LEISH: Cytotoxicity at 2uM final concentration against transgenic Leishmania Mexicana promastigotes LmPfHT that are glucose transport deficient and complemented with the Plasmodium falciparum hexose transporter. Activity is measured by DNA content using SYBR green in vitro
[3] = target: Glucose transporter (Leishmania mexicana) (UniProt O61059); test: ST_JUDE_LEISH: Cytotoxicity at 2uM final concentration against transgenic Leishmania Mexicana promastigotes LmGT2 that are glucose transport deficient and complemented with the L. Mexicana glucose transporter 2. Activity is measured by DNA content using SYBR green in vitro

Sequence of Solute carrier family 2, facilitated glucose transporter member 1 (Homo sapiens) (P11166 whole entry): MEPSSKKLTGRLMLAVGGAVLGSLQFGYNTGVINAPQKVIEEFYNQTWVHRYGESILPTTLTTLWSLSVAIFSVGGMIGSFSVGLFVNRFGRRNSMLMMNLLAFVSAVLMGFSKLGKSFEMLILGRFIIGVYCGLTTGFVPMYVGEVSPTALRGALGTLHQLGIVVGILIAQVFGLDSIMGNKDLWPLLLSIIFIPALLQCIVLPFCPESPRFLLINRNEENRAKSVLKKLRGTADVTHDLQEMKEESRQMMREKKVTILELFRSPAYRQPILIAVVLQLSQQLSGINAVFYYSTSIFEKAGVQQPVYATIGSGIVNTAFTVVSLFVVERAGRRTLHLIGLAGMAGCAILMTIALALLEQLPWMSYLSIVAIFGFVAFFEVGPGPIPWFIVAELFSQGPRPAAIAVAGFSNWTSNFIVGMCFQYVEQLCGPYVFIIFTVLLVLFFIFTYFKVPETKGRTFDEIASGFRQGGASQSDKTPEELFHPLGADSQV

For `O=C(NC1CCC(CN2CCC(c3c[nH]c4ccccc34)CC2)CC1)c1ccc(-c2ccccc2[N+](=O)[O-])o1` (stereo not drawn), the inhibition [1] was 3.68%, the inhibition [2] was 1.85% and the inhibition [3] was -0.67%.
With `CC1=C(C(=O)NC2CCC(CN3CCC(c4c[nH]c5ccccc45)CC3)CC2)Cc2ccccc21` (stereo not drawn) the inhibition [1] was -3.48% and -2.8%, the inhibition [2] was 2.28% and -2.66% and the inhibition [3] was -4.68% and 10.4%.
`CCOC(C(=O)OCC1CCCN1C)(c1ccccc1)c1ccccc1` (stereo not drawn) showed an inhibition [1] of 1.35%, an inhibition [2] of -0.09% and an inhibition [3] of 0.01%.
`O=C(c1cc(C(F)(F)F)cc(C(F)(F)F)c1)N1CCC(CCN2CCC3(CC2)C(=O)NCN3c2ccccc2)CC1Cc1ccc(Cl)c(Cl)c1` (stereo not drawn) was tested, and the inhibition [1] was 6.32%, the inhibition [2] was 10.7% and the inhibition [3] was 6.06%.
`Cc1[nH]c2ccccc2c1C1=CCN(CCN2CCOc3c(Br)cccc3C2=O)CC1` gave an inhibition [1] of 1.66%, an inhibition [2] of 1.57% and an inhibition [3] of 1.55%.
`O=C1NCN(c2ccc(O)cc2)C12CCN(CCCC(c1ccc(F)cc1)c1ccc(F)cc1)CC2` was tested, and the inhibition [1] was 3.87%, the inhibition [2] was 3.34% and the inhibition [3] was 3.43%.
Work on `CCC(C)CN1CCC(N(C)c2cc(NC(=O)c3cccc(C)c3)ccn2)CC1` (stereo not drawn) yielded an inhibition [1] of -1.69%, an inhibition [2] of 1.14% and an inhibition [3] of -0.14%.
In the case of `Cc1cc(N)nc2ccc(CNCCc3ccccc3Br)cc12`, the inhibition [1] is reported as 1.91%, the inhibition [2] is reported as 1.25% and the inhibition [3] is reported as 1.79%.
Work on `Cc1cc(CN2CCN(CCOC(c3ccccc3)c3ccccc3)CC2)ccc1O` yielded an inhibition [1] of 16%, an inhibition [2] of 13.2% and an inhibition [3] of 13.6%.
`O=C(CCc1ccco1)NC1CCN(CC2(c3ccc(Cl)cc3)CCC2)CC1` was tested, and the inhibition [1] was 9.68%, the inhibition [2] was 8.13% and the inhibition [3] was 7.13%.
`O=C(/C=C/c1ccc(Cl)c(Cl)c1)NCC1CCC(CN2CCC(c3c[nH]c4ccccc34)CC2)CC1` (stereo not drawn) gave an inhibition [1] of 2.37%, an inhibition [2] of -3.01% and an inhibition [3] of 1.76%.
With `O=C(/C=C/c1cc([N+](=O)[O-])ccc1Cl)NC1CCC(CN2CCC(c3c[nH]c4ccccc34)CC2)CC1` (stereo not drawn) the inhibition [1] was 2.1%, the inhibition [2] was 1.69% and the inhibition [3] was 2.13%.
Work on `O=C(/C=C/c1ccc(Cl)c(Cl)c1)NCCCCCN1C2CCC1CC(c1c[nH]c3ccccc13)C2` (stereo not drawn) yielded an inhibition [1] of 0.42%, an inhibition [2] of 1.9% and an inhibition [3] of 2.33%.
For `C=Cc1cc(OC)c2c(c1)c(=O)oc1c2cc(OC)c2c(O)ccc([C@H]3O[C@H]([C@H](C)O)[C@H](O)[C@H]3O)c21`, the inhibition [1] was 12.1%, the inhibition [2] was 32.6% and the inhibition [3] was 8.58%.
`O=C(/C=C/c1cccc(Cl)c1)NC1CCC(CN2CCC(c3c[nH]c4ccccc34)CC2)CC1` (stereo not drawn) was tested, and the inhibition [1] was 2.39% and 2.9%, the inhibition [2] was 2.82% and 1.43% and the inhibition [3] was -0.58% and 2.44%.
For `Cc1ccc(CC(C)NCC(O)c2cccc(Br)c2)cc1` (stereo not drawn), the inhibition [1] was 1.02%, the inhibition [2] was -0.15% and the inhibition [3] was 1.21%.
In the case of `O=C(/C=C/c1cc(C(F)(F)F)ccc1F)N1CCC(CN2CCC(c3c[nH]c4ccccc34)CC2)CC1`, the inhibition [1] is reported as 1.52%, the inhibition [2] is reported as 1.34% and the inhibition [3] is reported as -1.26%.
`CC[C@H]1CN2CC[C@H]1C[C@H]2[C@H](O)c1cc(-c2ccc(C)cc2)nc2ccc(OC)cc12` gave an inhibition [1] of 1.44%, an inhibition [2] of 0.47% and an inhibition [3] of -0.1%.
`O=C(/C=C/c1ccc(Cl)c(Cl)c1)Nc1cccc(CN2CCC(c3c[nH]c4ccccc34)CC2)c1` showed an inhibition [1] of 8.01%, an inhibition [2] of 6.99% and an inhibition [3] of 5.33%.
Work on `Cc1cccc2c(C3CCN(CC4CCC(NC(=O)/C=C/c5ccc(Cl)c(Cl)c5)CC4)CC3)c[nH]c12` (stereo not drawn) yielded an inhibition [1] of 10.9%, an inhibition [2] of 9.79% and an inhibition [3] of 8.09%.
`C/C=C1\CN2CC[C@H]1C[C@H]2[C@H](O)c1ccnc2ccc(O)cc12` was tested, and the inhibition [1] was -0.15%, the inhibition [2] was -0.16% and the inhibition [3] was 0.93%.
With `O=c1c2ccccc2nc(/C=C/c2ccc([N+](=O)[O-])cc2)n1-c1ccccn1` the inhibition [1] was 10.9%, the inhibition [2] was 11% and the inhibition [3] was 6.71%.
Compound `O=C(CCCCCc1ccccc1)NC1CCC(CN2CCC(c3c[nH]c4ccccc34)CC2)CC1` (stereo not drawn) has an inhibition [1] of 0.89%, an inhibition [2] of -3.78% and an inhibition [3] of -1.29%.
`COc1ccc(NC(=S)NC(NC(=O)CF)C(Cl)(Cl)Cl)cc1[N+](=O)[O-]` (stereo not drawn) gave an inhibition [1] of 3.05%, an inhibition [2] of -3.38% and an inhibition [3] of -1.65%.
With `CC[C@H]1C[N+]2([O-])CC[C@@H]1C[C@H]2[C@H](O)c1cc(-c2ccccc2)nc2ccc(OC)cc12` the inhibition [1] was 5.08%, the inhibition [2] was 2.87% and the inhibition [3] was 4.7%.
For `COc1ccc(C=CC(=O)NC2CCC(CN3CCC(c4c[nH]c5ccccc45)CC3)CC2)cc1OC` (stereo not drawn), the inhibition [1] was 2.26% and 2.87%, the inhibition [2] was 0.82% and 2.73% and the inhibition [3] was -1.08% and -3.42%.
`CN1CC=C(c2c[nH]c3ccc(-c4ccccc4)cc23)CC1` showed an inhibition [1] of 7.91%, an inhibition [2] of 2.99% and an inhibition [3] of 5.76%.
Work on `CC1(C)CCCN(C(=O)Cc2ccc3c(c2)CCCC3)C1CN1CC=CC1` (stereo not drawn) yielded an inhibition [1] of 8.1%, an inhibition [2] of 8.82% and an inhibition [3] of 8.93%.
`COC(=O)/C=C/c1ccc(CC(C)NCC(O)c2cccc(Cl)c2)cc1` (stereo not drawn) showed an inhibition [1] of -0.32%, an inhibition [2] of -0.19% and an inhibition [3] of -0.96%.
With `Cc1[nH]c2cc(Cl)ccc2c1C1=CCN(CCN2CCOc3c(Br)cccc3C2=O)CC1` the inhibition [1] was 5.36%, the inhibition [2] was 5.27% and the inhibition [3] was 6.71%.
For `CC(Cc1ccc(-c2nc3ccccc3[nH]2)cc1)NCC(O)c1cccc(C(F)(F)F)c1` (stereo not drawn), the inhibition [1] was 1.35%, the inhibition [2] was -1.73% and the inhibition [3] was -0.37%.
